Laboratory results reported in PubChem BioAssay AID1159580 (chemical genetic matrix, 2015).
About 2,000 (36%) of roughly 5,500 compounds were called active. Roughly 18% stayed inconclusive and do not appear here. Cut-off read from the data, not from the text of the source: active = normalized growth mostly below about 0.91 (no sharp cut-off); inconclusive = no clear call, values can overlap the other calls; inactive = mostly above about 0.92. Some of the results follow.

Test: chemical genetic growth profiling, strain panel (AID 1159580);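 note: tested at 20 µM; growth read once vehicle control cultures reached saturation at 30 °C; 1 = growth at the plate median or of vehicle wells; lower values mean less growth of the strain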
Conditions: S. cerevisiae deletion strains, growth OD

Measured: normalized growth

CN(C)CCc1c[nH]c2ccc(Cn3cncn3)cc12
inactive: locus YHR030C, strain SLT2, stronger effect = lower value 0.92 | locus YHR079C, strain IRE1, stronger effect = lower value 0.928 | locus YJL095W, strain BCK1, stronger effect = lower value 0.961 | locus YJR066W, strain TOR1, stronger effect = lower value 0.914 | locus YLR113W, strain HOG1, stronger effect = lower value 0.918 | locus YNL183C, strain NPR1, stronger effect = lower value 0.926 | locus YOR231W, strain MKK1, stronger effect = lower value 0.928 | locus YPL256C, strain CLN2, stronger effect = lower value 0.936

CC(N)=NCCC[C@H](N)C(=O)O
inactive: locus YAL040C, strain CLN3, stronger effect = lower value 1 | locus YCL061C, strain MRC1 (second series), stronger effect = lower value 1.01 | locus YDR363W, strain ESC2, stronger effect = lower value 1.01 | locus YER002W, strain NOP16, stronger effect = lower value 0.997 | locus YMR263W, strain SAP30, stronger effect = lower value 1.02 | locus YMR307W, strain GAS1, stronger effect = lower value 1.01 | locus YNL175C, strain NOP13, stronger effect = lower value 1.01 | locus YNL197C, strain WHI3, stronger effect = lower value 0.999 | locus YNL224C, strain SQS1, stronger effect = lower value 1 | locus YOR083W, strain WHI5 (second series), stronger effect = lower value 1.02 | locus YPL241C, strain CIN2, stronger effect = lower value 1.01
